# Experimental data published in PubChem BioAssay AID2263 (National Center for Advancing Translational Sciences (NCATS), 2010).
# This is one part of the list. Results filed as inconclusive are left out. Values without a mark were called inactive. The call rests on the fitted dose curve; in most records, active means well fitted inhibition curve with a large enough effect; inconclusive means small, poorly fitted or top-dose-only effect, or effect the other way; inactive means flat fitted curve, though single readings scatter.
# Target: Pyruvate kinase PKM (Homo sapiens) (UniProt P14618)
# Sequence (P14618 whole entry, looked up, canonical isoform): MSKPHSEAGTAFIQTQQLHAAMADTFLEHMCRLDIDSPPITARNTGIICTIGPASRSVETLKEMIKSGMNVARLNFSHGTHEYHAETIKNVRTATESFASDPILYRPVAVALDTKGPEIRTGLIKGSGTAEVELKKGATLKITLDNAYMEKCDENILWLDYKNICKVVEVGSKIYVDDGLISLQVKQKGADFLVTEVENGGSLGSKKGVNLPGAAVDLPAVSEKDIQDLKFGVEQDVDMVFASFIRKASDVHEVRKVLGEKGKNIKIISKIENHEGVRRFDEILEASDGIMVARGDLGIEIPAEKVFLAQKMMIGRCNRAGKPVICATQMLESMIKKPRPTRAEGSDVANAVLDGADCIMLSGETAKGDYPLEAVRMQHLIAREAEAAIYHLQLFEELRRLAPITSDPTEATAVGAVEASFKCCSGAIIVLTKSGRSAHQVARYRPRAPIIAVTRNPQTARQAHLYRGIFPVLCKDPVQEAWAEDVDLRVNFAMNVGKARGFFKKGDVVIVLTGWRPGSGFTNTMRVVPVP
# Assay: Confirmation Concentration-Response Assay for Inhibitors of Human Muscle isoform 2 Pyruvate Kinase
# Settings: purified hPK-M2, Kinase-Glo ATP luminescence, 1 h; series mostly up to 57.5 µM; activity change, negative = inhibition: at the top concentration
# Source text: NIH Chemical Genomics Center [NCGC] Matthew G. Vander Heiden, M.D., Ph.D. [Harvard Medical School, 77 Avenue Louis Pasteur, Boston, MA 02115] MLPCN Grant: 1 R03 MH085679-01 NCGC Assay Overview: Human pyruvate kinase muscle 2 (hPK-M2) enzyme was supplied as a highly purified (>95% pure) preparation from Harvard Medical School and assayed for its ability to generate ATP from ADP using phosphoenolpyruvate (PEP) as a substrate. ATP generation was detected in a coupled reaction by luciferase-mediated luminescence, an ATP-dependent process. Pyruvate kinase substrates, PEP and ADP, were present in the assay at Km and approximately 10-fold below Km respectively. The enzyme was assayed at an intermediate level of activity to screen for both inhibitors and activators.
# NCGC Assay Protocol Summary: Three uL of substrate mix (at r.t.) in assay buffer (50 mM Imidazole pH7.2, 50 mM KCl, 7 mM MgCl2, 0.01% Tween 20, 0.05% BSA) was dispensed into white solid bottom 1,536 well microtiter plates so that the final concentrations of substrates in the assay were 0.1 mM ADP and 0.5 mM PEP. 23 nL of compound were delivered by a pin tool and 1 uL of enzyme mix in assay buffer (4 degree Celsius) was added. […] Two uL of detection mix (Kinase-Glo, Promega; at 4 degree Celsius protected from light) was added and luminescence read by a ViewLux (Perkin Elmer) at 5 second exposure/plate. […]
row,SMILES,"activity change, negative = inhibition [%]"
1,Cc1ccc(-c2nc3ccccn3c2Nc2ccc(F)cc2)o1,14
